Source: PubChem BioAssay (National Center for Advancing Translational Sciences (NCATS))
Hits are enriched below; roughly 21% of the tested compounds scored in any of these assays.
Pf growth 96h: inhibits malaria parasite growth, 96 h; P. falciparum luciferase reporter growth, 96 h; 6.9% of 320,000 active; AID 504834; Potency, µM (highest dose often 28.7 µM), for inactives: top-dose activity change, negative = inhibition, actives largely listed as inhibitors; further: potency means the concentration at half of the fitted maximal effect; on the % scale 0 is the no-effect control and ±100 the full control effect
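Cell-based qHTS: luciferase-tagged P. falciparum in erythrocytes (2% hematocrit, 0.05% parasitemia final) incubated with compounds for 96 hours, 37 C, 5% CO2; luciferase detection reagent then added and luminescence measured.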
Cycloheximide cs: affects cycloheximide protein synthesis inhibition readout, counter-screen | cell reporter, cycloheximide protein synthesis inhibition counterscreen | 12% of 300,000 active | max response, % | AID 2314; in the data active means max response mostly above about 13%, no sharp cut-off; inactive means mostly below about 14%; further: read at 38.3 µM for the half of the compounds with a filed dose; 0% is about no effect
Sm TGR block: S. mansoni TGR enzyme inhibition; AID 485364; Q962Y6; Potency, µM (titrated, usually from 114 µM), without a hit: at the highest dose activity change, negative = inhibition, actives largely listed as inhibitors; 3% of 360,000 active; purified TGR, DTNB reduction, TNB absorbance 405 nm; further: potency means the concentration at half of the fitted maximal effect; on the % scale 0 is the no-effect control and ±100 the full control effect; nearly all actives have a fitted effect of over 60% in size
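First, TGR (20 nM dispensed) and NADPH were mixed with compound. Second, a 15 min room-temperature incubation followed. Third, further NADPH and then DTNB were added to start the reaction. Finally, TNB absorbance was monitored kinetically.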
NS1 function inh: blocks influenza NS1 protein function; AID 2326; Potency, µM (doses to about 46.1 µM), for the others: top-dose activity, positive = more growth; 0.4% of 270,000 active; calls by dose curve; further: potency means the concentration at half of the fitted maximal effect; actives are rising curves; nearly all actives have a fitted effect of over 50% in size
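Compounds were scored for reversing the slow growth caused by influenza A NS1 in S. cerevisiae, measured by optical density at 600 nm. Assay medium contained 2% galactose at pH 6.0; NS1-free yeast of the same strain were the positive control.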
Pf growth 48h: inhibits P. falciparum growth in the first generation, 48 h; Potency, µM (titrated, usually from 28.7 µM), for the others: at the top dose activity change, negative = inhibition, hits mostly inhibitors; 5.9% of 310,000 active; P. falciparum luciferase growth in erythrocytes, 48 h; further: potency means the concentration at half of the fitted maximal effect; on the % scale 0 is the no-effect control and ±100 the full control effect
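Growth was read as firefly luciferase luminescence after a 48 h, 37 C, 5% CO2 exposure of compounds to reporter-bearing P. falciparum cultures (0.1% parasitemia, 2% hematocrit final) in Albumax-supplemented RPMI 1640.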
Shiga inhibitor: blocks Shiga toxin action in Vero cells. Vero cells, Shiga toxin protein synthesis inhibition reporter. inhibition, % at 38.7 µM. 9.2% of 290,000 active; in the data active means inhibition mostly above about 28%, no sharp cut-off; inactive means mostly below about 43%; further: 0% is about no effect
The depositor's hits bear a star; ? = inconclusive; nt = not tested or not shown. Unless noted, the call rests on the fitted dose curve; in most records, active means well fitted curve in the direction sought with a large enough effect; inconclusive means small, poorly fitted or top-dose-only effect, or another doubt; inactive means no such curve, though single readings can be large; an effect the other way counts as inactive or inconclusive.

SMILES | Pf growth 96h | Cycloheximide cs | Sm TGR block | NS1 function inh | Pf growth 48h | Shiga inhibitor
Cc1nc2sc3c(c2c(=O)o1)CCCC3 | 2.1µM* | -4 | -18% | -9% | 22% | 23
COc1ccccc1NC(=O)c1cc2ccccc2nc1C | -15% | -2 | -6% | -1% | -14% | -9
Cc1ccc(Nc2ccccc2)cc1 | ? | 19* | -4% | -4% | -10% | 13
CCOc1ccc(CCNC(=O)c2ccc3c(c2)c(C)c(C)n3Cc2ccccc2)cc1OCC | nt | nt | 8% | nt | nt | nt
C=CCOc1cccc(CNCc2ccncc2)c1 | 2% | -1 | -3% | 8% | 3% | 8
O=C1NC(=Nc2ccc(Cl)cc2)/C(=C/c2ccco2)S1 | ? | 8 | 0% | 16% | ? | 14
COCCn1c(SCC(=O)Nc2cc(C)cc(C)c2)nc2ccccc2c1=O | 149% | -3 | 5% | 0% | -28% | nt
Cc1ccc(Cl)cc1NC(=O)CCC(=O)Nc1cc(Cl)ccc1C | 38% | -2 | 0% | -2% | nt | -8
C#CCOCCOCCOCCNc1nc(N2CCN(C(=O)[C@H](Cc3ccc(O)cc3)n3cc([C@@H](N)C(C)CC)nn3)CC2)nc(N2CCN(C(=O)[C@H](Cc3cc4ccccc4[nH]3)n3cc([C@@H](N)Cc4ccc(O)cc4)nn3)CC2)n1 (some centres undefined) | ? | -4 | 0% | -47% | 10µM* | 13
Cc1csc(=Nc2ccccc2)n1Cc1ccco1 | -4% | 29* | ? | 0% | 19% | 31
Cc1cc(C(=O)NC2CCCc3c2cnn3-c2ccc(C)c(C)c2)no1 (centres undefined) | -8% | 15* | 6% | -46% | -19% | 19
O=C(Nc1cccnc1)c1cc(-c2ccc(Br)cc2)on1 | 1% | 20* | -11% | -1% | 33% | 42*
O=C(CSc1nc2ccccc2n1Cc1ccc(F)c(Cl)c1)N1CCN(c2ccc(F)cc2)CC1 | nt | nt | 6% | nt | nt | nt
COc1ccc(NC(=O)C2=C(C)Nc3ncnn3C2c2cccn2C)cc1 (centres undefined) | nt | nt | 6% | nt | nt | nt
Cc1ccc(NC2=C(N3CCOCC3)C(=O)c3ccccc3C2=O)cc1 | 2.6µM* | 47* | ? | 10% | 2.1µM* | 72*
O=C(NCC1OCCCN1S(=O)(=O)c1cc(F)ccc1F)C(=O)NC1CCCCCC1 (centres undefined) | -17% | 15* | 5% | nt | 5% | 6
CCN(CC)C(=O)c1ccc(/C=C/c2c[nH]c3ccccc23)[n+](C)c1 | 0.37µM* | 7 | -6% | 8% | 0.74µM* | -16
CS(=O)(=O)NCc1ccc(C(=O)NCCOc2ccccc2)cc1 | -4% | 50* | -4% | -3% | 163% | 63*
CCOC(=O)c1c(-c2ccccc2)csc1NC(=O)c1nc(SCC)ncc1Cl | nt | nt | -1% | nt | nt | nt
O=C(NCc1ccco1)C1CC(c2ccccc2O)=NO1 (centres undefined) | ? | 14 | -13% | 0% | -1% | 14
Cc1cc(Cl)ccc1OCCCC(=O)N1CCN(S(=O)(=O)c2ccccc2)CC1 | -11% | nt | 2% | nt | ? | nt
CN1CCC(=O)N(C(CSc2ccc(Br)cc2)c2ccccc2)CC1 (centres undefined) | nt | 33* | nt | nt | nt | 83*
O=C(NCCc1ccco1)C(=O)NCC1OCCCN1S(=O)(=O)c1ccc(Cl)cc1 (centres undefined) | -3% | -4 | -27% | -8% | -4% | 12
O=C(Nc1ccccn1)c1ccc(S(=O)(=O)N2CCCCCC2)cc1 | 62% | nt | -14% | nt | 13% | nt
Cc1ccccc1CSc1nc2ccccc2c(=O)n1C | ? | nt | -12% | nt | 9.3µM* | nt
SMILES | Pf growth 96h | Cycloheximide cs | Sm TGR block | NS1 function inh | Pf growth 48h | Shiga inhibitor
Cc1ccc(NC(=O)CSCc2cc(=O)c3ccccc3[nH]2)c(C)c1 | nt | nt | 6% | nt | nt | nt
Cc1ccc(NC(=O)c2cc(S(=O)(=O)N(C)C)ccc2N2CCCC2)cc1S(=O)(=O)N(C)C | 10µM* | nt | -4% | nt | ? | nt
COc1ccccc1Cn1c(=O)c2ccccc2n2c(SCc3csc(C)n3)nnc12 | 5.2µM* | 10 | -13% | -1% | ? | 20
Cc1cccc(OCCSc2nc(N)cc(N)n2)c1 | 46% | 20* | -21% | -6% | 78% | 45*
O=C(Nc1ccc(C(=O)OCc2cc(=O)n3ccsc3n2)cc1)c1cccc(F)c1 | nt | nt | -3% | nt | nt | nt
CN(C)c1ccc(/C=N/NC(=O)CNC(=O)/C=C/c2ccco2)cc1 | 31% | 3 | ? | -9% | 39% | 31
COCCCNC(=O)Cn1nc(-c2cccc(OC)c2)ccc1=O | 10µM* | 1 | 1% | 7% | 8% | -12
